Results taken from PubChem BioAssay (NCI).
The panel holds about 79,000 compounds, 15% with a hit somewhere; the sample as a whole holds those more often. No stated cut-off is given here; in the data, active means growth inhibition above about 70%; inactive means the rest.

Assays:
[1] = NCI Yeast Anticancer Drug Screen. Data for the rad50 strain (AID 155);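 further: 0% = growth of vehicle-only cultures of the same strain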; details: S. cerevisiae rad50 strain growth inhibition; at 50.0 µM; stronger effect = higher value
How it was run: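 Cells are treated with compound, grown, and their growth is then scored against vehicle-only cultures of the same repair-deficient yeast strain.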

[2] = NCI Yeast Anticancer Drug Screen. Data for the mec2-1 strain (AID 157); details: S. cerevisiae mec2-1 strain, at 50.0 µM, stronger effect = higher value
How it was run: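 Using mec2-1 yeast: add compound, measure growth, express inhibition versus vehicle-treated cultures.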

[3] = NCI Yeast Anticancer Drug Screen. Data for the sgs1 mgt1 strain (AID 161);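 further: 0% = growth of cultures given vehicle only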; details: S. cerevisiae sgs1 mgt1 strain, at 50.0 µM, stronger effect = higher value
How it was run: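 Growth of a repair-deficient yeast mutant was monitored after compound treatment and expressed as inhibition relative to vehicle-treated cultures.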

[4] = NCI Yeast Anticancer Drug Screen. Data for the cln2 rad14 strain (AID 165);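 further: 0% = growth equal to vehicle treated cultures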; details: S. cerevisiae cln2 rad14 strain, at 50.0 µM, stronger effect = higher value
How it was run: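 Yeast strain cln2 rad14, bearing defects in cell cycle control and DNA repair, serves as the test system; values reflect growth inhibition compared with vehicle.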

[5] = NCI Yeast Anticancer Drug Screen. Data for the bub3 strain (AID 167); details: S. cerevisiae bub3 mutant strain, at 50.0 µM, stronger effect = higher value
How it was run: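 Part of a panel of yeast mutants defective in DNA damage repair or cell cycle regulation. Each strain is grown with compound, and inhibition is calculated relative to solvent-treated cultures.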

[6] = NCI Yeast Anticancer Drug Screen. Data for the mlh1 rad18 strain (AID 175); details: S. cerevisiae mlh1 rad18 strain growth inhibition; at 50.0 µM; stronger effect = higher value
How it was run: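 Steps: expose repair-defective yeast to compound; measure growth; express inhibition against vehicle-treated controls.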

Measured: growth inhibition

COc1ccc(OC)c(C(=O)c2cccc(C(=O)c3cc(OC)ccc3OC)n2)c1
inactive: [1] 20.9% | [2] 6.25% | [3] 42.5% | [4] -21.8% | [5] -30.4% | [6] 20.6%

CCOC(=O)C(c1ccsc1)C(C(=O)OCC)c1cccs1 (configuration not stated)
inactive: [1] 3.3% | [2] 23.1% | [3] -4.95% | [4] -3.35% | [5] 25.6% | [6] 17%

Cc1cc(CO)c(O)c(CN(CC(=O)O)CC(=O)O)c1
inactive: [1] 20.2% | [2] -14.9% | [3] 5.9% | [4] -1.4% | [5] 21.6% | [6] -0.7%

CC(=O)C(C(C)=O)C(c1cccnc1)C(C(C)=O)C(C)=O
inactive: [1] 2.7% | [2] 0.65% | [3] 10% | [4] 0.1% | [5] 25.3% | [6] -10.5%

NC1=NN(c2ccccc2)C(=O)/C1=C\n1c(=S)[nH]c2ccccc21
inactive: [1] -22.4% | [2] -19.9% | [3] -39.6% | [4] -16.3% | [5] -25.4% | [6] -26.6%

O=c1cc(O)cc2n1CCC2
inactive: [1] 5.15% | [2] 4.6% | [3] -11.4% | [4] 16.4% | [5] -14.8% | [6] 0.35%

CC1CNC(=O)NC1=O.O.O.[NH2-].[NH2-].[Pt+4] (configuration not stated)
inactive: [1] 7.55% | [2] 11.2% | [3] -0.75% | [4] -51% | [5] -5.95% | [6] -5.85%

COC(C)CCOC(=O)COc1ccccc1 (configuration not stated)
inactive: [1] 17.8% | [2] -10% | [3] 8.35% | [4] -11.3% | [5] 13.8% | [6] 8.3%

O=C(OC1(c2nccc3ccccc23)CCCN(Cc2ccccc2)C1)c1ccccc1 (configuration not stated)
inactive: [1] 28.9% | [2] 11.8% | [3] 15.9% | [4] 14.2% | [5] -1.4% | [6] 24.1%

[Cl][Pt+2][Cl].[NH-]CC(C[NH-])(Cc1ccccc1)Cc1ccccc1
inactive: [1] -0.55% | [2] -13.9% | [3] -2.2% | [4] 15.1% | [5] -18.2% | [6] -38.6%

COc1ccc(CN2CCCN(Cc3ccc(OC)cc3OC)C2c2cc(OC)ccc2OC)c(OC)c1
inactive: [1] -0.85% | [2] -0.85% | [3] 1.3% | [4] 10.5% | [5] -1.85% | [6] -0.4%

NC(=O)c1[nH]c(/N=N/c2nc[nH]c2C(N)=O)nc1N
inactive: [1] 24.9% | [2] 21.6% | [3] 9.95% | [4] -17.1% | [5] -4.65% | [6] 16.4%

O=P(O)(O)c1ccc2c(c1)OCCOCCOCCOCCO2
inactive: [1] -41.9% | [2] -10.9% | [3] -29.5% | [4] -21.9% | [5] -24.4% | [6] -14.8%

CN(C)c1ccc(/[N+]([O-])=C/c2cccc3ccccc23)cc1
inactive: [1] 3.05% | [2] 22.6% | [3] 15.2% | [4] -51.9% | [5] 60.3% | [6] 38.4%

Cc1occc1C(=S)Nc1ccc(Cl)c(C(=O)OC2CCCC2)c1
inactive: [1] 40.1% | [2] 21.2% | [3] 35% | [4] 60.5% | [5] 46.4% | [6] 29.6%

CCCNS(C)(=O)=O
inactive: [1] 7.25% | [2] 1.2% | [3] 10.2% | [4] 3.15% | [5] 11.1% | [6] 3.6%

NNC(=O)c1ccc2ccccc2c1O
inactive: [1] 17.4% | [2] 14.8% | [3] 17.1% | [4] 0.05% | [5] 22.1% | [6] 49%

S=C1NNC(=S)NN1
inactive: [1] 43.7% | [2] 29.8% | [3] 39.9% | [4] 37.9% | [5] 49.9% | [6] 62.7%

C/C([O-])=N\[N+](C)(C)Cc1ccccc1
inactive: [1] -4.65% | [2] 0.8% | [3] -11.7% | [4] -23.4% | [5] -6.6% | [6] 5.8%

Cc1cccc(CN(C)Cc2cc(Cl)cc(C)c2O)c1O
inactive: [1] 14.8% | [2] -1.6% | [3] 1.1% | [4] -36% | [5] -1.25% | [6] 4.15%

CCOC(=O)NC(=O)c1cn(C2CCCCC2)c(=O)[nH]c1=O
inactive: [1] -14.2% | [2] -3.95% | [3] -5.9% | [4] 21.9% | [5] -0.7% | [6] 3.35%

O=c1ccc(O)c[nH]1
inactive: [1] 12.3% | [2] 18.8% | [3] 34.7% | [4] 9.95% | [5] 2.8% | [6] 16.1%

O=C(NC1CC1)C1CC1
inactive: [1] -20.2% | [2] -12.8% | [3] -1.45% | [4] -17.4% | [5] 1.7% | [6] -1.35%

COc1ccc(/C(O)=C/c2nc3cccc([N+](=O)[O-])c3[nH]c2=O)cc1
inactive: [1] 20.2% | [2] -14.8% | [3] 2.3% | [4] -14.1% | [5] -35.4% | [6] 17.7%

CC(=O)CC(=O)NCCCN1CCCCC1
inactive: [1] -28.7% | [2] -52.1% | [3] -30.4% | [4] -5.1% | [5] -34.4% | [6] -33.4%

O=C(CC/[N+]([O-])=C/c1ccccc1)OCc1ccccc1
inactive: [1] 24.9% | [2] 20.8% | [3] 1.3% | [4] 12% | [5] 21.8% | [6] 52.5%

Cc1cc(C)nc(NS(=O)(=O)c2ccc(Nc3c4ccccc4nc4c(C(=O)Nc5ccc(S(=O)(=O)N=C(N)N)cc5)cccc34)cc2)n1
inactive: [1] 24.1% | [2] 35.8% | [3] 30.9% | [4] 35.2% | [5] 19.6% | [6] 44.1%

N=C(N)SCC(=O)c1ccc([N+](=O)[O-])cc1
inactive: [1] -6.65% | [2] 4.95% | [3] 1.35% | [4] -0.4% | [5] 3.85% | [6] 5.8%

O=C(O)c1ccccc1C(=O)CCC(=O)c1ccccc1C(=O)O
inactive: [1] -43.5% | [2] -6.75% | [3] 14.3% | [4] -8.95% | [5] -0.05% | [6] 1.25%

COc1ccc2c(c1)CCCN1CCc3cc(OC)c(OC)cc3C21 (configuration not stated)
inactive: [1] 21.1% | [2] 60.8% | [3] -21.3% | [4] -8.85% | [5] 4.5% | [6] -17.7%

C1CCSCCCCCSCCCCCSCCCCCSCC1
inactive: [1] 25.2% | [2] -7.55% | [3] -4.2% | [4] -3.15% | [5] 4.35% | [6] -8.7%

S=C(S)OC1CCCCC1.[Zn+2]
inactive: [1] -14.9% | [2] -15.8% | [3] -22.2% | [4] -50.9% | [5] -24.8% | [6] -12.2%

CC1COC(c2ccc(C(C)C)cc2)O1 (configuration not stated)
inactive: [1] 7.5% | [2] 0.35% | [3] 0.25% | [4] -8.9% | [5] 0.55% | [6] -4.4%

NC(=S)c1cc[n+]([O-])cc1
inactive: [1] 8.65% | [2] 2.55% | [3] 5.4% | [4] -11.2% | [5] -7.2% | [6] -3.8%

O=C(Nc1nc2ccsc2s1)c1ccccc1
inactive: [1] -15.8% | [2] -3% | [3] -4% | [4] -34.9% | [5] -8% | [6] -10.8%

CCOC(=O)/C(=N\O)C(C)(C)c1ccnc2ccccc12
inactive: [1] -4% | [2] 0.6% | [3] -10.9% | [4] 4.05% | [5] -5% | [6] 4.7%

O=C(O)C1CCN(C(=O)Cc2c3ccccc3cc3ccccc23)CC1
inactive: [1] 20.9% | [2] 3.9% | [3] -3.45% | [4] -2.5% | [5] -6.85% | [6] 22.7%

COc1ccc2[nH]c(C(F)(F)F)cc(=O)c2c1
inactive: [1] 9.4% | [2] 11.7% | [3] 5.2% | [4] -7.95% | [5] 4.65% | [6] 14.8%

O=C(Nc1ccccc1)N1CCC[C@@H]2CCCC[C@@H]21
inactive: [1] 3.2% | [2] -0.15% | [3] 0.7% | [4] -82.4% | [5] -6.8% | [6] -4.45%

O=C(c1ccccc1C(=O)N1CCCO1)N1CCCO1
inactive: [1] -0.45% | [2] -8.3% | [3] 6.9% | [4] -15.8% | [5] 6.15% | [6] 16.9%

Cc1ccc(N=C2OC(=O)c3ccccc32)cc1
inactive: [1] -3.8% | [2] -4% | [3] 0.1% | [4] -39.5% | [5] 9.9% | [6] 32.7%

CCCCN(CCCC)CCCCCCCCCCCO
inactive: [1] 38.7% | [2] -8.35% | [3] 34.5% | [4] -22.9% | [5] 30.8% | [6] 27.6%
